High-throughput results: PubChem, Broad Institute
This is a sample that favours compounds with a hit; in the whole collection about 2.1% have one here.
Myc binder = binds human c-Myc on microarray. small molecule microarray, His-c-Myc binding, anti-His fluorescence. P01106. actives 1.5% (n = 17,000). calls only;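 active = spot fluorescence over background with P-value below 7% in all four replicate spots, showing protein binding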;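 note: score is binary with 100 for all four spots passing and 0 otherwise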
NFkB binder = binders of human NF-kappa-B p105 | P19838 | Small molecule microarray, anti-His fluorescence binding | calls only | actives 1.3% (n = 17,000);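 active = spot fluorescence over background significantly raised, with a chance value under 7% in all four replicate spots of the compound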;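 note: probe protein is his-tagged human p50 processed subunit at 1 µg/ml; raw spot fluorescence signals with no normalization applied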
STAT3 SMM = binders of human STAT3 | calls only | Small molecule microarray, His-STAT3 binding, anti-His fluorescence | actives 0.2% (n = 17,000) | AID 624138;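 active = compounds whose four printed spots each show fluorescence over background unusually high for their array block, chance value under 7%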
mut p53 SMM = binders of human mutant p53. small molecule microarray binding, anti-GST fluorescence. calls only. actives 0.4% (n = 17,000);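 active = compounds whose four printed spots each glow above background more than chance allows, each with a p-value under 7%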
The depositor's hits bear a star.

How did CC1OC(OC2C(OC(=O)C34CCC(C)(C)CC3C3=CCC5C6(C)CCC(OC7OC(CO)C(OC8OC(C(=O)O)C(OC9OCC(O)C(O)C9O)C(O)C8O)C(O)C7O)C(C)(CO)C6CCC5(C)C3(C)CC4)OC(COC3OCC(O)C(O)C3O)C(O)C2O)C(O)C(O)C1O (centres undefined) do in these assays?
Myc binder: inactive; NFkB binder: inactive; STAT3 SMM: inactive; mut p53 SMM: inactive

What do the screens show for `C[C@@H]1O[C@@H](O[C@H]2[C@H](O[C@H]3CC[C@@]4(C)C(CC[C@]5(C)C4CC=C4C6CC(C)(C)CC[C@]6(C(=O)O)CC[C@]45C)[C@]3(C)CO)OC[C@H](O)[C@@H]2O)[C@H](O)[C@H](O)[C@H]1O` (some centres undefined)?
Myc binder: inactive; NFkB binder: active; STAT3 SMM: inactive; mut p53 SMM: inactive

Results for C=CCN1Cc2ccccc2[C@@H]2OC(c3ccc(OCCCO)cc3)=N[C@]2(CCC(=O)OC(C)(C)C)C1=O ?
Myc binder: inactive; NFkB binder: active; STAT3 SMM: inactive; mut p53 SMM: inactive

What do the screens show for `C[C@@H]1CCCCO[C@H](CN(C)Cc2ccccc2)[C@H](C)CN([C@@H](C)CO)C(=O)c2cc(N(C)C)ccc2O1`?
Myc binder: inactive; NFkB binder: inactive; STAT3 SMM: inactive; mut p53 SMM: inactive

What do the screens show for `Cc1ccc(S(=O)(=O)NC(=O)COc2cccc3ccccc23)c(C)c1`?
Myc binder: active; NFkB binder: inactive; STAT3 SMM: inactive; mut p53 SMM: inactive

Results for CCCN(C)C[C@H]1OCCCC[C@@H](C)Oc2ccc(NS(=O)(=O)c3ccc(OC)cc3)cc2C(=O)N([C@@H](C)CO)C[C@H]1C ?
Myc binder: active; NFkB binder: inactive; STAT3 SMM: inactive; mut p53 SMM: active

What do the screens show for `C[C@H](CO)N1C[C@H](C)[C@@H](CN(C)Cc2ccc(C(F)(F)F)cc2)OCc2cnnn2CCCC1=O`?
Myc binder: active; NFkB binder: active; STAT3 SMM: inactive; mut p53 SMM: inactive

How did Cc1noc(C)c1S(=O)(=O)N(C)C[C@H]1OCCCC[C@H](C)Oc2ccc(NC(=O)NC(C)C)cc2C(=O)N([C@H](C)CO)C[C@@H]1C do in these assays?
Myc binder: inactive; NFkB binder: inactive; STAT3 SMM: inactive; mut p53 SMM: inactive

How did CC(=O)Nc1ccc(NC(=O)CSc2nnc3c4ccccc4n(C)c3n2)cc1 do in these assays?
Myc binder: inactive; NFkB binder: inactive; STAT3 SMM: inactive; mut p53 SMM: inactive

Results for CC1(C)CC[C@]2(C(=O)O)CC[C@]3(C)C(=CCC4[C@@]5(C)CC[C@H](O[C@@H]6O[C@H](CO)[C@@H](O)[C@H](O)[C@H]6O)[C@@](C)(CO)C5CC[C@]43C)[C@@H]2C1 (some centres undefined) ?
Myc binder: inactive; NFkB binder: inactive; STAT3 SMM: inactive; mut p53 SMM: inactive

Results for CC1CCC2(NC1)OC1CC3C4CC=C5CC(O[C@@H]6O[C@H](CO)[C@@H](O[C@@H]7O[C@@H](C)[C@H](O)[C@@H](O)[C@H]7O)[C@H](O)[C@H]6O)CCC5(C)C4CCC3(C)C1C2C (some centres undefined) ?
Myc binder: inactive; NFkB binder: active; STAT3 SMM: inactive; mut p53 SMM: inactive

Results for O=C1O[C@H](c2ccccc2)[C@H](c2ccccc2)N2[C@H]1[C@@H](C(=O)N1CCCCCCC1)[C@]1(C(=O)Nc3ccccc31)[C@H]2c1ccc(O)cc1 ?
Myc binder: active; NFkB binder: active; STAT3 SMM: inactive; mut p53 SMM: active

How did O=C(Nc1ccccc1)N[C@@H](Cc1ccccc1)Cn1cc(CN2C(=O)COC[C@H]2c2ccccc2)nn1 do in these assays?
Myc binder: inactive; NFkB binder: inactive; STAT3 SMM: inactive; mut p53 SMM: inactive

Results for C[C@@H]1CCCCO[C@H](CN(C)C(=O)CCC(F)(F)F)[C@@H](C)CN([C@@H](C)CO)C(=O)c2cc(NC(=O)CCC(F)(F)F)ccc2O1 ?
Myc binder: inactive; NFkB binder: inactive; STAT3 SMM: inactive; mut p53 SMM: inactive

What do the screens show for `c1ccc(-c2cn3c4ccccc4n(CCN4CCOCC4)c3n2)cc1`?
Myc binder: active; NFkB binder: inactive; STAT3 SMM: inactive; mut p53 SMM: inactive

How did CC(=O)Oc1cc(C(C)C)c(OCCN(C)C)cc1C do in these assays?
Myc binder: inactive; NFkB binder: inactive; STAT3 SMM: inactive; mut p53 SMM: inactive

How did COc1ccccc1CC(CC(=O)O)C(=O)O (centres undefined) do in these assays?
Myc binder: active; NFkB binder: active; STAT3 SMM: inactive; mut p53 SMM: inactive

Results for COC(=O)c1c(NC(=O)CC2Nc3cccc4cccc(c34)NC2=O)sc(C)c1C (centres undefined) ?
Myc binder: active; NFkB binder: inactive; STAT3 SMM: inactive; mut p53 SMM: inactive

Results for C[C@@H]1O[C@@H](O[C@H]2[C@H](O[C@H]3[C@H](O[C@H]4CC[C@@]5(C)C(CC[C@]6(C)C5CC=C5[C@@H]7CC(C)(C)C[C@@H](O)[C@]7(C)CC[C@]56C)[C@@]4(C)CO)O[C@H](C(=O)O)[C@@H](O)[C@@H]3O)OC[C@H](O)[C@@H]2O)[C@H](O)[C@H](O)[C@H]1O (some centres undefined) ?
Myc binder: active; NFkB binder: inactive; STAT3 SMM: inactive; mut p53 SMM: active

What do the screens show for `C[C@H](CCC(=O)O)[C@H]1CCC2[C@@H]3CC[C@@H]4C[C@H](O)CC[C@]4(C)C3C=C[C@@]21C` (some centres undefined)?
Myc binder: inactive; NFkB binder: active; STAT3 SMM: inactive; mut p53 SMM: inactive

How did C[C@@H]1CN([C@@H](C)CO)C(=O)c2cc(NC(=O)Nc3cccc4ccccc34)ccc2O[C@@H](C)CCCCO[C@@H]1CN(C)CC1CCCCC1 do in these assays?
Myc binder: active; NFkB binder: active; STAT3 SMM: inactive; mut p53 SMM: inactive

How did COc1cc(=O)oc(C(C)C(C)O)c1CO (centres undefined) do in these assays?
Myc binder: inactive; NFkB binder: inactive; STAT3 SMM: inactive; mut p53 SMM: inactive

What do the screens show for `C[C@H]1CN([C@@H](C)CO)C(=O)c2cccc(NS(=O)(=O)c3cccs3)c2O[C@@H]1CN(C)C(=O)Nc1cccc2ccccc12`?
Myc binder: inactive; NFkB binder: inactive; STAT3 SMM: inactive; mut p53 SMM: inactive

What do the screens show for `CC(C)NC(=O)Nc1ccc2c(c1)C(=O)N([C@@H](C)CO)C[C@H](C)[C@@H](CN(C)Cc1ccccc1)OCCCC[C@@H](C)O2`?
Myc binder: active; NFkB binder: inactive; STAT3 SMM: inactive; mut p53 SMM: inactive

What do the screens show for `O=C1c2ccccc2C(=O)N1C1CCN(Cc2ccc(OCCO)cc2)CC1`?
Myc binder: inactive; NFkB binder: inactive; STAT3 SMM: inactive; mut p53 SMM: inactive

Results for COc1ccc(NC(=O)N(C)C[C@@H]2Oc3c(cccc3N(C)C)C(=O)N([C@@H](C)CO)C[C@H]2C)cc1 ?
Myc binder: inactive; NFkB binder: inactive; STAT3 SMM: inactive; mut p53 SMM: inactive

What do the screens show for `CC(C)(Sc1ccc(CCN(CCCCC2CCCCC2)C(=O)NC2CCCCC2)cc1)C(=O)O`?
Myc binder: inactive; NFkB binder: active; STAT3 SMM: inactive; mut p53 SMM: inactive
